The text below walks through data of PubChem BioAssay (NCATS).

For experiment [1], the target named is Calcium and integrin-binding protein 1 (Homo sapiens) (UniProt Q99828). The experiment is described as follows: Primary qHTS for Identification of Calcium Integrin Binding Protein 1 (CIB1) Competitor (AID 1508620).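 Also: GST tagged CIB1 binding a fluorescein labelled alphaIIb integrin peptide tracer; top concentration of the series differs between compounds.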 The following applies: CIB1-GST / FITC-alphaIIb peptide fluorescence polarization; series mostly up to 114 µM. An outline of the steps: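 CIB1-GST (1 uM final) and compound incubated 15 min at room temperature before adding FITC-alphaIIb peptide tracer (100 nM final). Competition for binding read by fluorescence polarization (ex 480, em 540) after another 15 min at room temperature.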
On the technique in general: qHTS replaces the single test concentration by a dilution series.

Experiment [2] addresses Cytochrome P450 2D6 (Homo sapiens) (UniProt P10635). Description: Cytochrome P450 family 2 subfamily D member 6 (CYP2D6) small molecule antagonists: luciferase biochemical (cell-free) qHTS assay (AID 1645840; active = well fitted curve in the direction sought with a large enough effect in the repeat runs; an effect the other way counts as inactive or inconclusive; also: nearly all actives have a fitted effect of over 55% in size; also: potency is read from the fitted curve at half-maximal effect). The following applies: P450-Glo CYP2D6 enzyme, luciferin luminescence, 1 h; series mostly up to 57.4 µM. Put shortly:
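P450-Glo luminescent screen: recombinant CYP2D6 enzyme–proluciferin substrate mix preincubated with compound 10 min at room temperature, then NADPH regeneration added for 1 h at room temperature. Detection reagent added for 20 min; luciferin light read as relative luminescence units.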

Experiment [3] is described as follows: Primary qHTS for inhibitors of nuclear receptor binding SET domain protein 2 (NSD2) in an isogenic RCH-ACV NSD2 p.E1099K mutant (9B) (AID 1645876). Also: nearly all actives have a fitted effect of over 70% in size. Also: potency is read from the fitted curve at half-maximal effect. The settings on record: RCH-ACV (leukaemia line) NSD2 E1099K (9B) viability, CellTiter-Glo, 72 h; series mostly up to 44.9 µM.
Experiment [4] concerns the target Cytochrome P450 2C9 (Homo sapiens) (UniProt P11712). Description: Cytochrome P450 family 2 subfamily C member 9 (CYP2C9) small molecule antagonists: luciferase biochemical (cell-free) qHTS assay (AID 1645842; active = well fitted curve in the direction sought with a large enough effect in the repeat runs; an effect the other way counts as inactive or inconclusive; also: potency is read from the fitted curve at half-maximal effect; nearly all actives have a fitted effect of over 55% in size). The following applies: P450-Glo CYP2C9 enzyme assay, luciferin luminescence; series mostly up to 57.4 µM. An outline of the steps: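 Luminescence, after 20 min with luciferin detection reagent, reflected CYP2C9 turnover during a 1 h NADPH-driven reaction at 37C. Enzyme-substrate mix contained 0.4% bovine serum albumin and was preincubated with compound 10 min at room temperature.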

Records with an inconclusive call do not appear. Active and inactive are the calls of the source. Unless noted, calls follow the shape of the dose curve; as a rule, active = well fitted curve in the direction sought with a large enough effect; inconclusive = small, poorly fitted or top-dose-only effect, or another doubt; inactive = no such curve, though single readings can be large; an effect the other way counts as inactive or inconclusive.

Calcium and integrin-binding protein 1 (Homo sapiens), sequence (Q99828 whole entry, looked up): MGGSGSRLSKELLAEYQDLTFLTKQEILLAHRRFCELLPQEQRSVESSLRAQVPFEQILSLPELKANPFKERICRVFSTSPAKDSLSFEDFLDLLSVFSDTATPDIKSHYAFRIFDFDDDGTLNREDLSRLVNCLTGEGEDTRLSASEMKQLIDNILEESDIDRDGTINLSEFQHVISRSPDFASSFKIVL
Cytochrome P450 2D6 (Homo sapiens), sequence (P10635 whole entry, looked up): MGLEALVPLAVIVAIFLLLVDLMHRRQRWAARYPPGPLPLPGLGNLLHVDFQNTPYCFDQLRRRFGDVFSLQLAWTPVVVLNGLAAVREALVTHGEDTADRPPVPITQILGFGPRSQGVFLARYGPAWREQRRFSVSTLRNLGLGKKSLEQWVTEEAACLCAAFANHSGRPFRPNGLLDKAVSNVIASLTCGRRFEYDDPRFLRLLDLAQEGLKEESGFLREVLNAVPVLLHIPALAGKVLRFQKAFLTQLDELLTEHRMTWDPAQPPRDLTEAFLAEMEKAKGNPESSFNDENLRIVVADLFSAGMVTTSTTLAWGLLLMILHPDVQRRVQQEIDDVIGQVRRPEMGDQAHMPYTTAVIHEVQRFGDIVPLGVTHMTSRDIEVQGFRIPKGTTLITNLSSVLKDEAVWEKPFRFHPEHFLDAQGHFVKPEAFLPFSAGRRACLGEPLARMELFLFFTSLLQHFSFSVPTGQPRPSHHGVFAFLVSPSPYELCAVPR
Cytochrome P450 2C9 (Homo sapiens), sequence (P11712 whole entry, looked up): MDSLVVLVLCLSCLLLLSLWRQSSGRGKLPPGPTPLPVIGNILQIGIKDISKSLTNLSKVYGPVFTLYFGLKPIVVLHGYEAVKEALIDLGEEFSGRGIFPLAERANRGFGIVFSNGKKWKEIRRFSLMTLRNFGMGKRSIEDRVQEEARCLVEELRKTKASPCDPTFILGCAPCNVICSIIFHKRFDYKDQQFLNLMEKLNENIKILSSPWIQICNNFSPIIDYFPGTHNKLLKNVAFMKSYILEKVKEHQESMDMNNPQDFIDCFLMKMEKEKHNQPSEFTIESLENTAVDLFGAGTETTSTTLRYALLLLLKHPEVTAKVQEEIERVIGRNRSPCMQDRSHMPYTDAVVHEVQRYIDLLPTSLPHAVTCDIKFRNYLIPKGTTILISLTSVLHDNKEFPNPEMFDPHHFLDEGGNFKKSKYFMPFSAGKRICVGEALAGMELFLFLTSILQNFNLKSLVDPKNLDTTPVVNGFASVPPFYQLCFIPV

For `Cn1nnc(-c2ccc(-c3ccc(N4C[C@H](CO)OC4=O)cc3F)cn2)n1`, the Potency entry in experiment [1], in experiment [2] and in experiment [3] was “inactive” throughout.

`COc1ccc2cc(C(C)C(=O)Oc3ccc(C(N)=S)cc3)ccc2c1` (centres undefined): the Potency entry in experiment [1] and in experiment [3] was “inactive” each time. Further, the Potency in experiment [4] is 21.3 µM (active).

`Cc1cnc(NC(=O)Nc2cc(Br)c(C)cc2OCC2CNCCO2)cn1` (centres undefined): the Potency entry in experiment [1] is “inactive”. For the same molecule, the figures for the Potency in experiment [2] and in experiment [3] were 12 µM (active) and 649 nM (active), respectively.
